The nature of assay [1]: NFkB reporter suppression in cystic fibrosis bronchial cells – cell-based, uHTS hits, panel, cytotoxicity readout, dose response (AID 624344). Conditions: CF bronchial epithelial cells, PAF-induced NFkB reporter inhibition, with PAF, run 1; at 79 µM (top of the series) unless noted.
Experiment in assay [2]: as above
Conditions: CF bronchial epithelial cells, PAF-induced NFkB reporter inhibition, with PAF, run 2; at 79 µM (top of the series) unless noted.

Regarding `CC(C)(C)c1nc(NC(=O)Nc2ccccc2)sc1Br`, the inhibition was determined as 107% in assay [1] and 103% in assay [2].
For `CNC(=O)c1ccc(NC(=O)C2CCN(c3ncnc4sc(C)c(C)c34)CC2)cc1`, the figures for the inhibition in assay [1] and in assay [2] were 85.3% and 72%, respectively.
On to `Cc1ccc(-c2c(C#N)c(N)n3c(nc4ccccc43)c2C#N)cc1`, for which the values for the inhibition in assay [1] and in assay [2] were 109% [at 39.5 µM] and 50.7%, respectively.
On the same counts, the results for `Cc1cccc(N=c2oc3cc(O)ccc3cc2C(N)=O)c1` are 87.7% and 80%.
On the same counts, the results for `O=C(CC12CC3CC(CC(C3)C1)C2)Nc1nncs1` are 105% and 100%.
In the case of `Cc1ccc(CNc2ncnc3ccc(-c4ccoc4C)cc23)o1`, the inhibition in assay [1] stood at 103%; in assay [2], 89.6%.
In the same order, the values of `CC(C)C[C@@H](CN1CCC[C@@H]1CN1C(=S)NC[C@@H]1Cc1ccc(O)cc1)N1C[C@H](Cc2ccc(O)cc2)N(CC2CCCCC2)C1=S` are 105% and 118%.
On the same counts, the results for `Cc1ccc(C(C(=O)NCc2ccccc2)N(Cc2cccs2)C(=O)c2ccc3c(c2)OCCO3)cc1` (stereo unspecified) are 106% and 98.3%.
On the same counts, the results for `O=C1NC(=S)N/C1=C\c1cccnc1` are 99.3% and 99.2%.
`Cc1ccc(S(=O)(=O)N2[C@@H](c3ccc(C(C)(C)C)cc3)C(C(=O)O)=CC[C@H]2c2ccc(C(C)C)cc2)cc1`: the inhibition came to 65% in assay [1] and 115% in assay [2].
In the same order, the values of `C=CCSc1nc2ccccc2n1C(=O)/C=C/c1ccc(OC)c(OC)c1` are 115% and 102%.
As for `Cc1ccc(NC(=O)/C=C/c2ccco2)nc1`, the inhibition amounted to 95.8% in assay [1] and 99.8% in assay [2].
In the case of `Cc1cccc(C(=O)N[C@H](C(=O)Nc2nc3ccccc3[nH]2)C(C)C)c1`, the inhibition in assay [1] came out at 101%; in assay [2] it was 70.1%.
For the molecule `CCCCNc1c(-c2cccc(-c3ccc(OC)cc3)c2)nc2ccc(C)cn12`, the inhibition in assay [1] was 98.7%; in assay [2] it was 107%.
In the case of `COc1ccc(-c2[nH]ncc2-c2ccc3c(c2)OCCO3)c(O)c1`, the figures for the inhibition in assay [1] and in assay [2] were 107% and 114%, respectively.
On the same counts, the results for `C=CC[C@@H](CC(=O)N(CCO)Cc1ccccc1)C(=O)NC[C@H](OC(=O)[C@@H](CC=C)Cc1ccc(F)cc1)c1ccccc1` are 110% and 102%.
In the case of `C=CCn1c(Oc2ccccc2F)nc2c1c(=O)n(C)c(=O)n2C`, the results for the inhibition in assay [1] and in assay [2] were 95.6% and 93.3%, respectively.
On the same counts, the results for `O=C1NCCc2c1[nH]c1c(Cl)ccc(Cl)c21` are 101% and 113%.
For `CC(=O)c1c(C)n(-c2ccccc2)c2ccc(O)cc12`, the values for the inhibition in assay [1] and in assay [2] were 90.8% and 91.5%, respectively.
In the same order, the values of `CC1(C)Cc2c(ccc3ccccc23)C(=O)N1` are 106% and 111%.
On the same counts, the results for `CCn1c2ccccc2c2cc(/C=N/O)ccc21` are 114% and 105%.
`Cc1c([N+](=O)[O-])c2ccc(O)cc2n1-c1ccccc1`: the inhibition in assay [1] was 109%; in assay [2], 94.8%.
In the same order, the values of `Cc1ccc(CNc2ncnc(N)c2[N+](=O)[O-])cc1` are 87.7% and 80.8%.
In the same order, the values of `CC(=O)c1ccc(NC(=O)Nc2ccc3c(c2)N(C)C(=O)CS3)cc1` are 98.3% and 106% [at 19.8 µM].
Take `CCOC(=O)c1ccc(NC(=O)Nc2nncs2)cc1`: the values for the inhibition in assay [1] and in assay [2] were 83.2% and 111%, respectively.
On the same counts, the results for `CCn1c(=O)c2c(cnn2C)c2ccccc21` are 117% and 103%.
In the same order, the values of `CC(=O)Nc1nc(C)c(-c2csc(Nc3cccc(C(C)=O)c3)n2)s1` are 105% and 101%.
On the same counts, the results for `N#Cc1c(-c2ccc(Cl)cc2)n(O)c2ccccc12` are 111% and 103%.
As for `Cn1c(Sc2ccc(Br)cc2)c(C=O)c2ccccc21`, the inhibition came to 108% in assay [1] and 112% in assay [2].
On the same counts, the results for `COc1ccc(-n2cc(-c3ccccc3)c3c(N4CC(C)OC(C)C4)ncnc32)cc1` (stereo unspecified) are 102% and 102%.
On the same counts, the results for `CNc1ccc2ncc(-c3ccc(OC)c(OC)c3)n2n1` are 106% and 118%.
On the same counts, the results for `Cc1ccc(S(=O)(=O)Nc2cccc3ncccc23)s1` are 107% and 97%.
On to `CCCCCCc1cc2cc(C(=O)OCC)c(=O)oc2cc1O`, for which the inhibition in assay [1] was 106%; in assay [2] it was 117%.
On the same counts, the results for `Clc1ccc(CSc2nnc(-c3ccncc3)o2)cc1` are 102% and 83.7%.
On the same counts, the results for `Fc1ccc(Nc2ccnc(Nc3ccc(F)cc3)n2)cc1` are 113% and 101%.
In the same order, the values of `CNC(=O)COC(=O)c1ccccc1C(=O)c1ccc(Cl)c([N+](=O)[O-])c1` are 103% and 102%.
For `CS(=O)(=O)c1ccc2nc(NC(=O)Nc3cccc(Cl)c3)sc2c1`, the inhibition in assay [1] worked out at 79.3%; in assay [2] it was 83.9%.
On to `Brc1ccc2ncnc(NCc3ccccc3)c2c1`, for which the inhibition in assay [1] amounted to 108%; in assay [2], 104%.
In the same order, the values of `O=C1C(=Cc2ccccc2[N+](=O)[O-])Cc2ccccc21` are 68.5% and 106%.
Regarding `CN(C)c1ccc(C(C(=O)NC2CCCCC2)N(Cc2ccco2)C(=O)c2snc(C(N)=O)c2N)cc1` (stereo unspecified), the inhibition was determined as 105% in assay [1] and 102% in assay [2].
On the same counts, the results for `COc1ccc(-n2nc(C(=O)NCC(=O)Nc3cc(OC)c(OC)c(OC)c3)c3ccccc3c2=O)cc1Cl` are 96.2% and 95.1%.
In the same order, the values of `Cc1ccc(S(=O)(=O)CC(CN2CCCCC2)N2CCCCC2)cc1` (stereo unspecified) are 102% and 109%.
In the same order, the values of `Cn1c(SC2=CS(=O)(=O)c3ccccc32)nc2ccccc21` are 101% and 102%.

As a reminder, the inhibition is the relative decrease from the control value, in per cent.

The record behind these values is PubChem BioAssay.
